Our source for the growth values is PubChem BioAssay (NCI).

Some test systems named below: DU-145 prostate; K-562 leukemia; MALME-3M melanoma; MDA-MB-231 breast; RXF 393 renal; SF-268 CNS; SF-539 CNS; UACC-257 melanoma; M14 melanoma; HCT-15 colon; HT29 colon; SNB-75 CNS; SNB-19 CNS; U251 CNS; PC-3 prostate; SK-MEL-5 melanoma; UACC-62 melanoma; LOX IMVI melanoma; SK-MEL-28 melanoma.
Assay in all cases: NCI-60 one-dose screen, 48 h (100 = growth as untreated, 0 = no growth, -100 = all killed)
Common to all, as to conditions: 10 µM unless noted

This is part of a sample that, as a whole, favours compounds with a hit. Of some 83,000 tested, about 20% had one in any assay.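 Cell lines were cultured in 96-well plates, exposed to a single compound concentration, and assessed for percent growth 48 hours later.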 Values without a mark were called inactive. Calls of active or inactive are those of the source. The calls were made as follows: active = growth percent below 10; inactive = the rest.

In the case of `C#CC[C@@H]1C[C@]2(C)[C@H]3CC[C@@H]4[C@H]5C(C(=C)C)CC[C@]5(C(=O)NCCCCCCCCN)CC[C@@]4(C)[C@]3(C)CC[C@H]2C(C)(C)[C@H]1OC(C)=O` (some centres not stated), the growth was 75.3% with DU-145 prostate; -41.8% (active) in the assay on K-562 leukemia; 111% in the assay with MALME-3M melanoma; 67.9% in the assay with MDA-MB-231 breast; 71.5% in the assay with RXF 393 renal; 91.2% in the assay on SF-268 CNS. The growth in the assay with SF-539 CNS is 88.3%; in the assay with UACC-257 melanoma, 119%; with M14 melanoma it was 102%; with HCT-15 colon it was 67.5%; with HT29 colon, 30.5%; in the assay on SNB-75 CNS, 80.3%. Besides, the growth in the assay on SNB-19 CNS is 92.1%; with U251 CNS it was 71.1%; with PC-3 prostate, 55.3%; in the assay with SK-MEL-5 melanoma, 98%; in the assay on UACC-62 melanoma, 108%; in the assay on LOX IMVI melanoma it was 55%. For the same molecule, the growth with SK-MEL-28 melanoma was 113%.
For `C/C(=N\OC(=O)Nc1ccccc1)c1ccccc1`, the growth in the assay on DU-145 prostate was 97.1%; in the assay on K-562 leukemia, 96.6%; with MALME-3M melanoma, 107%; in the assay on MDA-MB-231 breast, 107%; in the assay with RXF 393 renal, 87.2%; in the assay on SF-268 CNS it was 104%. Also, the growth in the assay with SF-539 CNS was 105%; with UACC-257 melanoma it was 102%; in the assay on M14 melanoma, 103%; in the assay with HCT-15 colon, 96.8%; in the assay with HT29 colon, 105%; with SNB-75 CNS it was 87.7%. Besides, the growth is 103% in the assay with SNB-19 CNS; 89.7% with U251 CNS; 99.4% in the assay on PC-3 prostate; 95.6% with SK-MEL-5 melanoma; 94.2% in the assay on UACC-62 melanoma; 110% in the assay on LOX IMVI melanoma. In addition, in the assay on SK-MEL-28 melanoma, the growth was 101%.
On to `CCCCCCCCCCCCCC[N+](C)(C)CCCCCCCCCCCCCC`, for which the growth in the assay with DU-145 prostate was 97.9%; in the assay with K-562 leukemia it was 30.5%; in the assay with MALME-3M melanoma it was 50.1%; in the assay with MDA-MB-231 breast it was 78.9%; with RXF 393 renal, 2.29% (active); in the assay with SF-268 CNS, 70.8%. For the same molecule, the growth in the assay on SF-539 CNS is 77.2%; in the assay on UACC-257 melanoma it was 82.5%; in the assay on M14 melanoma, 75.4%; in the assay with HCT-15 colon, 75.1%; in the assay on HT29 colon, 30.5%; with SNB-75 CNS it was 62.9%. Moreover, the growth with SNB-19 CNS was 70.4%; in the assay on U251 CNS, 44.7%; in the assay on PC-3 prostate it was 12.6%; in the assay on SK-MEL-5 melanoma, 69.4%; with UACC-62 melanoma, 42.6%; with LOX IMVI melanoma, 51.8%. For the same molecule, the growth with SK-MEL-28 melanoma is 89.3%.
`Nc1nc2ccc([C@@H]3Nc4ccc5[nH]ncc5c4[C@H]4[C@H]5CCC(C5)[C@H]43)cc2s1`: the growth in the assay with DU-145 prostate is 9.96% (active); in the assay on K-562 leukemia, 19.4%; in the assay with MALME-3M melanoma it was -55.7% (active); with MDA-MB-231 breast, 47.2%; with RXF 393 renal it was -4.16% (active); in the assay on SF-268 CNS it was 48.4%. Also, the growth is 0.597% (active) with SF-539 CNS; 29.3% with UACC-257 melanoma; 17.7% in the assay with M14 melanoma; 29.7% in the assay with HCT-15 colon; 5.7% (active) with HT29 colon; -24.8% (active) in the assay with SNB-75 CNS. Moreover, the growth with SNB-19 CNS was 30.8%; with U251 CNS, 23.8%; in the assay on PC-3 prostate it was 6.63% (active); with SK-MEL-5 melanoma, 24.4%; in the assay with UACC-62 melanoma, -88.6% (active); with LOX IMVI melanoma, 40.7%. In the assay with SK-MEL-28 melanoma, the growth was 23.8%.
For the molecule `COc1ccc(-c2nc(-c3cc(OC)cc(OC)c3)[nH]c2-c2ccc(OC)cc2)cc1`, the growth in the assay with DU-145 prostate was 78.5%; in the assay with K-562 leukemia it was 16.3%; in the assay on MALME-3M melanoma, 70.9%; with MDA-MB-231 breast it was 58.7%; in the assay on RXF 393 renal, 54.5%; with SF-268 CNS it was 88.6%. Besides, the growth is 80.5% with SF-539 CNS; 62.9% in the assay with UACC-257 melanoma; 49.7% in the assay with M14 melanoma; 45.3% with HCT-15 colon; 17.3% in the assay with HT29 colon; 86.1% in the assay with SNB-75 CNS. Also, the growth in the assay on SNB-19 CNS is 61.2%; with U251 CNS, 45.6%; with PC-3 prostate it was 27.5%; in the assay on SK-MEL-5 melanoma, 14.9%; in the assay on UACC-62 melanoma, 37%; with LOX IMVI melanoma, 61.3%. Besides, in the assay with SK-MEL-28 melanoma, the growth is 67.4%.
On to `O=C(Oc1c(Cl)c(Cl)c(Cl)c(Cl)c1Cl)C1CCCN1C(=O)OCc1ccccc1` (configuration not stated), for which the growth in the assay with DU-145 prostate is 60.9%; with K-562 leukemia, 17.3%; in the assay with MALME-3M melanoma, 72.3%; in the assay with MDA-MB-231 breast, 69.1%; with RXF 393 renal, 92.2%; in the assay with SF-268 CNS it was 42.2%. Further, the growth in the assay on SF-539 CNS is 50.5%; with UACC-257 melanoma, 82.1%; with M14 melanoma, 78.9%; in the assay with HCT-15 colon, 15.4%; in the assay on HT29 colon, 89.1%; in the assay with SNB-75 CNS it was 36.4%. The growth was 26.2% in the assay on SNB-19 CNS; 18.3% in the assay with U251 CNS; 10.7% with PC-3 prostate; 76.2% with SK-MEL-5 melanoma; 75.2% in the assay on UACC-62 melanoma; 64.8% with LOX IMVI melanoma. Moreover, the growth with SK-MEL-28 melanoma is 99%.
As for `CC1=C(C(=O)Nc2ccc(F)cc2)C(c2ccc(Cl)cc2)C2=C(CC(C)(C)CC2=O)N1` (configuration not stated), the growth in the assay on DU-145 prostate is 105%; with K-562 leukemia it was 74%; in the assay with MALME-3M melanoma it was 160%; in the assay on MDA-MB-231 breast, 82%; in the assay with RXF 393 renal, 96.4%; in the assay on SF-268 CNS, 86.3%. Moreover, the growth is 94% in the assay with SF-539 CNS; 95.3% in the assay with UACC-257 melanoma; 98.5% in the assay with M14 melanoma; 84.6% with HCT-15 colon; 98% with HT29 colon; 66% in the assay on SNB-75 CNS. For the same molecule, the growth in the assay on SNB-19 CNS is 86%; in the assay with U251 CNS it was 81.6%; in the assay with PC-3 prostate, 61.7%; in the assay with SK-MEL-5 melanoma, 75.9%; in the assay with UACC-62 melanoma, 77.4%; with LOX IMVI melanoma, 87.8%. The growth in the assay with SK-MEL-28 melanoma is 82.6%.
As to `C#CC[C@@H]1C[C@]2(C)[C@H]3CC[C@@H]4[C@H]5C(C(=C)C)CC[C@]5(C(=O)NCCCCN)CC[C@@]4(C)[C@]3(C)CC[C@H]2C(C)(C)[C@H]1OC(C)=O` (some centres not stated), the growth with DU-145 prostate is -77.8% (active); with K-562 leukemia, -9.82% (active); in the assay on MALME-3M melanoma, 46.6%; in the assay on MDA-MB-231 breast it was -81.2% (active); in the assay with RXF 393 renal it was -89.2% (active); in the assay with SF-268 CNS it was 91.6%. In addition, the growth with SF-539 CNS was -82.9% (active); in the assay on UACC-257 melanoma, 85.9%; in the assay on M14 melanoma, -58.5% (active); in the assay on HCT-15 colon it was -66.1% (active); in the assay with HT29 colon, -61.3% (active); with SNB-75 CNS, -97.3% (active). Also, the growth was -56.7% (active) with SNB-19 CNS; -86.6% (active) in the assay on U251 CNS; 6.29% (active) in the assay on PC-3 prostate; 89.9% in the assay on SK-MEL-5 melanoma; -36.1% (active) in the assay with UACC-62 melanoma; -83.4% (active) with LOX IMVI melanoma. Also, the growth in the assay with SK-MEL-28 melanoma is 67.9%.
